Results on 55 molecules are retold here after PubChem BioAssay AID1706 (The Scripps Research Institute Molecular Screening Center, 2009).

In all, about 290,000 compounds went through this assay and about 400 (0.14%) were called active. What follows is part of a selection rich in actives, with near analogues and random picks from the rest. Values without a mark were called inactive. Rule as the data show it: active = inhibition above about 12%; inactive = the rest.

The target of the experiment is Replicase polyprotein 1ab (Severe acute respiratory syndrome coronavirus) (UniProt P0C6X7). As to the kind of experiment: blockers of SARS 3CLpro peptide cleavage – biochemical, quenched FRET, primary screen (AID 1706). The note with it: recombinant SARS-CoV 3CLpro, at 6 µM, stronger effect = higher value.
One may read the inhibition as the change of the read-out against control, counted positive when it falls. For the molecule `Cc1ccc(-c2nn(-c3ccccc3)cc2C(=O)Nc2cccc(S(=O)(=O)N3CCOCC3)c2)cc1`, the inhibition is 1.75%. Regarding `COc1ccc(Cc2nc3ccc(C(=O)N4CCC(N(C)C)C4)cc3o2)cc1` (stereo not given), the inhibition is -1.77%. Next, `CC1CCN(Cc2nc3c(c(=O)n(C)c(=O)n3C)n2CCc2ccccc2)CC1`: 0.08%; `c1ccc2c(-c3nn4nnnc4c4ccccc34)cccc2c1`: -0.16%. Next, `Cc1ccc(CNC(=O)C2(C(F)(F)F)C/C(=C\Cc3ccccc3)CCCO2)o1` (stereo not given): 2.14%. Next, `CCSCc1nc(N)nc(NCCc2ccccc2)n1`: 1.32%; `CC(C)(C)c1ccccc1NC(=O)CN1C(=O)NC2(CCCC2)C1=O`: 0.18%; `CC(C)NC(=O)COCc1cc(-c2ccc3c(c2)OCO3)on1`: 3.95%. Consider `O=C(CCc1nnc2ccc(NCc3ccccc3Cl)nn12)NCC1CCN(C2CCCC2)C1` (stereo not given), for which the inhibition was 2.8%. To `O=C(O)c1ccc(NC(=O)c2cn(-c3ccccc3)nc2-c2ccc(Cl)cc2)cc1` belongs 12.7% (active); to `Cc1ccc(CS(=O)Cc2ccc(C(=O)N3CCOCC3)o2)cc1` (stereo not given), -1.35%. To `Cc1ccc(C)c(NC(=O)c2cc(-c3cc(C)cc(C)c3O)n[nH]2)c1` belongs 5.71%; to `COc1ccccc1NC(=O)N1CCCC1C(=O)NCc1cccs1` (stereo not given), -2.73%; to `CCC(C)(C)NC(=O)C(c1ccc(O)cc1)N(C(=O)Cn1nnc2ccccc21)c1ccc(NC(C)=O)cc1` (stereo not given), 27.5% (active). To `CCN1CCN(C(=O)C2CCCN(S(=O)(=O)c3ccc(OC)c(OC)c3)C2)CC1` (stereo not given) belongs -7.47%.

On to `COCC1CCN(C(=O)c2ccc3oc(Cc4ccccc4)nc3c2)C1` (stereo not given), for which the inhibition was 1.1%. Take `Cc1ccc(S(=O)(=O)N2CC(C)N(S(C)(=O)=O)C2)cc1` (stereo not given): the inhibition is -3.38%. To `C[C@H](NC(=O)C1CC(=O)N(c2ccc3c(c2)OCCO3)C1)C(=O)N1CCC(C(=O)O)CC1` (stereo not given in full) belongs 2.21%. To `COc1ccc(C(CNC(=O)c2cc3c(s2)CCCC3)N2CCOCC2)cc1` (stereo not given) belongs 0.58%. To `O=C(NCCCN1CCCCC1)C1CCCN(c2ncnc3c2nc2n3CCCCC2)C1` (stereo not given) belongs 1.81%; to `Cc1ccc(C(=O)NCCN2CCOCC2)cc1C`, 13.4% (active); to `CS(=O)(=O)N(CC(=O)N1CCOCC1)c1cccc(Cl)c1Cl`, 10.7%. Take `CN1CN(C)c2ccc([N+](=O)[O-])c3cccc1c23`: the inhibition is 2.09%. Next, `CCOc1ccc(-c2n[nH]c(C)c2-c2ccccn2)c(O)c1`: 3.95%.

As for `CCn1c(/C=C/Nc2ccccc2)[n+](CC)c2ccc(C(=O)OCC(F)(F)F)cc21`, the inhibition was -5.62%. To `O=C(CN1C(=O)C2C3C=CC(C3)C2C1=O)NCC1COc2ccccc2O1` (stereo not given) belongs 2.22%; to `COc1ccc(C(CCN(Cc2ccc(OC)c(OC)c2)C(=O)CCl)c2ccccc2)cc1` (stereo not given), 34.5% (active); to `CCN1CCN(C(=O)Cn2nc(C)n3c(cc4c(OC)cccc43)c2=O)CC1`, -4.38%. Next, `CSc1ncccc1C(=O)NCc1ccccc1Cl`: 0.88%; `CC(=O)Nc1ccc(S(=O)(=O)N(C)CC(=O)NCCC2=CCCCC2)cc1`: -0.77%. To `Cc1ccccc1-c1nc(CS(=O)(=O)CC(=O)NC(C)c2ccccc2)c(C)o1` (stereo not given) belongs -0.9%; to `COc1ccc(C(C(=O)NC(C)(C)C)N(C(=O)Cn2nnc3ccccc32)c2ccc(C(C)=O)cc2)cc1O` (stereo not given), 3.87%; to `O=S(=O)(Nc1ccccc1)c1ccc(NS(=O)(=O)c2cccs2)cc1`, 2.66%.

`COc1cccc(CNC(=O)CN(C)S(=O)(=O)c2ccc3c(c2)c(=O)n(C)c(=O)n3C)c1`: the inhibition was 0.08%.

Turning to `O=C(c1c(F)cccc1Cl)N1CCN(S(=O)(=O)c2ccc3c(c2)OCCCO3)CC1`, the inhibition is -1.16%. To `COc1ccc(C(C(=O)NCC2CCCO2)N(C(=O)Cn2nnc3ccccc32)c2ccc(NC(C)=O)cc2)cc1OC` (stereo not given) belongs 11.5%.

For `COc1ccc(/C=C2\SC(=O)N(CCC(=O)NCCCn3ccnc3)C2=O)cc1`, the inhibition is -3.79%. Next, `COC(=O)C1=CN(c2ccc(F)c(F)c2)C=C(C(=O)OC)C1c1ccc([N+](=O)[O-])cc1`: 1.13%; `CC(C)c1ccccc1OCC(O)CN(CC(O)COc1cccc2ccccc12)C(C)C` (stereo not given): 3.86%. To `Cc1cccc(NS(=O)(=O)c2ccc(-c3cnc(C4CC4)o3)cc2)c1` belongs 11.2%; to `O=C(c1cc(=O)c2ccccc2o1)N1CCN(c2ccccc2)CC1`, 13.7% (active). To `CCCCNC(=O)N(O)C1N(/N=C/c2ccc(N(C)C)cc2)C(=S)SC1(C)C` (stereo not given) belongs 77.3% (active). Turning to `O=C(Nc1ccc(S(=O)(=O)NCC2CCCO2)cc1)c1ccc(F)cc1` (stereo not given), the inhibition was -0.56%. To `CN1C(CC(=O)Nc2ccc(Br)cc2)c2ccccc2CC1(C)C` (stereo not given) belongs 0.03%; to `Cc1ccc(CS(=O)(=O)CCC(=O)NCc2ccc(F)cc2)cc1`, -1.28%. For `CC(=O)Nc1ccc(NC(=O)C2CCCN2S(=O)(=O)c2cccc(C(F)(F)F)c2)cc1` (stereo not given), the inhibition was -4.86%.

As to `O=C(COc1ccc(S(=O)(=O)Nc2cccc(C(F)(F)F)c2)cc1)N1CCOCC1`, the inhibition is -1.24%. Next, `O=C(O)c1ccccc1CSc1nc2ccccc2s1`: 9.25%. To `CC(C)c1c(C(=O)N/N=C/c2ccc(-c3ccccc3)cc2)nnn1-c1nonc1N` belongs 1.56%; to `CC(C)Nc1ccc(-n2nc3ccccc3[n+]2[O-])cc1`, -2.9%; to `O=C(O)/C=C/c1cn(Cc2ccccc2)nc1-c1cccs1`, 3.03%. To `CC(=O)N1CCSc2ccc(S(=O)(=O)N3CCC(C)CC3)cc21` belongs 0.66%; to `CC(Sc1nnc(CNC(=O)c2ccccc2F)n1C)C(=O)Nc1nccs1` (stereo not given), -0.59%.

`CC(=O)N1CCN(C(=O)C2(NC(=O)Nc3ccc(C)cc3)CCCCC2)CC1`: the inhibition was -11.2%.

As for `COc1ccc([N+](=O)[O-])cc1NCC(=O)c1ccc(C)cc1`, the inhibition was -0.37%.
